Shown are actives, neighbours in structure and some others; about 11% of the full set was active somewhere.
HEK293 tox = kills HEK 293 cells. HEK 293 viability, ATP luminescence (CellTiter-Glo), 48-72 h. Potency, µM (doses to about 115 µM), without a hit: at the highest dose activity change, negative = cytotoxicity, hits mostly inhibitors. actives 6.6% (n = 94,000). AID 1345083; also: nearly all actives have a fitted effect of over 60% in size
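Cells seeded first (HEK 293, 250 cells/well), then compound added by pintool. Incubation ran 48 or 72 hr at 37 degree Celsius. CellTiter-Glo was added and luminescence imaged after 10 min at room temperature.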
3T3 cytotox = NIH 3T3 cell cytotoxicity | NIH 3T3 viability, CellTiter-Glo ATP luminescence, 48-72 h | Potency, µM (top dose mostly 96.7 µM), for the others: at the highest dose activity change, negative = cytotoxicity, usual class: inhibitors | actives 4.3% (n = 94,000); also: nearly all actives have a fitted effect of over 55% in size
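ATP-dependent luminescence (CellTiter-Glo) served as the viability signal for NIH 3T3 cells treated with compound for 48 or 72 hr at 37 °C.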
FLuc inh = Photinus pyralis luciferase inhibition. P08659. purified P. pyralis luciferase, luminescence, biochemical. Potency, µM (titrated, usually from 115 µM), usual class: inhibitors. actives 2.5% (n = 76,000). AID 1347043; also: nearly all actives have a fitted effect of over 65% in size
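Luminescence read by CCD imaging after purified firefly luciferase (10nM final) was added to substrate buffer holding 10uM D-luciferin and 10uM ATP, pH 7.5, pre-dosed with compound.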
NPR1 antag = antagonists of human natriuretic peptide receptor Npr1. P16066. actives 1.6% (n = 76,000). Potency, µM (top dose mostly 46.3 µM), inactives show at the top dose activity change, negative = inhibition, most hits filed as inhibitors. HEK293 hNpr1 GloSensor cGMP, ANP-stimulated luminescence; calls by dose curve; also: nearly all actives have a fitted effect of over 60% in size
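HEK293 cells stably expressing human Npr1 and cGMP GloSensor pGS-40F, loaded 2 h with 2% GloSensor reagent, given compound 30 min at room temperature. Luminescence read before and 20 min after 0.1 nM hNppA.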
* hit, by the source's call; i = inactive; ? = inconclusive; nt = not tested or not shown; ! = not active in a repeat; [ ] = dose if it differs, or a comment. Unless noted, calls follow the shape of the dose curve; as a rule, active = well fitted curve in the direction sought with a large enough effect; inconclusive = small, poorly fitted or top-dose-only effect, or another doubt; inactive = no such curve, though single readings can be large; an effect the other way counts as inactive or inconclusive. % is scaled to controls: 0 for no effect and ±100 for the full control effect; potency is read from the fitted curve at half-maximal effect.

SMILES | HEK293 tox | 3T3 cytotox | FLuc inh | NPR1 antag
Cn1nccc1C(=O)N1CCC(N2CC3(CCCCC3)C2c2ccncc2)CC1 (centres undefined) | 5% | 0% | nt | nt
COc1cc(OCc2ccccc2)ccc1CN1CC[C@@]2(O)CCNC[C@H]2C1 | 22µM* | 20µM* | i | -3%
Cc1nn(C)c(C)c1CN(Cc1ccc2c(C)cc(=O)oc2c1)C1CC1 | ? | ? | i | ?
O=C(NCc1cccnc1)c1nc(-c2ccc(Cl)nc2)c2ccccn12 | 79µM* | ? | nt | nt
COc1ccccc1CN1CCCC(c2nn(-c3ccc(Cl)cc3)c(=O)[nH]2)C1 (centres undefined) | ? | ? | i | 21%
COc1ccc(NC(=O)C2(Cc3ccccc3)CCCCC(=O)N2)cc1F (centres undefined) | -13% | -16% | i | 4%
Cc1ccc(NC(=O)CC2CCCN(c3cnn(CC4CC4)c(=O)c3)C2)cc1C (centres undefined) | ? | 40µM* | i | -6%
CC(NC(=O)C1CCN(C(=O)c2ncn3c2COC(c2ccc(F)cc2)C3)CC1)c1ccc(F)cc1 (centres undefined) | 10% | i | i | 4%
CCCNC(=O)NC[C@@H]1C=C(C)[C@H](Cc2nc3nc(OC)ccc3[nH]2)C[C@H]1C(C)C | 63µM* | 89µM* | i | -19%[70.6 µM]
Cc1nn2c(c1-c1ccccc1C(C)C)N(C(=O)COc1ccccc1C(N)=O)CCC2 | 71µM* | ? | i | -10%[70.6 µM]
COc1ccc(NC(=O)[C@@H]2C[C@@H](c3ccc(F)cc3)N(Cc3ccccc3)C2)cn1 | ? | -21%[138 µM] | i | ?
FC(F)(F)c1ccc(-c2noc([C@@H]3Cc4nc[nH]c4CN3CC3CCCCC3)n2)cc1 | 32µM* | 28µM* | i | -17%[70.6 µM]
Cc1ccc2nc(C(C)NC(=O)c3cnc(-c4ccccn4)[nH]c3=O)[nH]c2c1 (centres undefined) | 25µM* | ? | i | -1%
CN1CCCC1c1nc(C2CN(C(=O)CC3CCCCC3)C2)no1 (centres undefined) | -5% | -7% | nt | nt
CC(C)c1ccc(C(=O)N2CCC(Oc3ccc(C(=O)N(C)C)cn3)CC2)cc1 | ? | -21% | i | -13%
Cc1ccc(-c2noc([C@@H]3C[C@H](NS(=O)(=O)c4ccc(Cl)cc4)CN3C)n2)cc1 | 79µM* | ? | 22µM* | ?
Cn1ncc2c(C(=O)NC3CC3)cc(-c3ccc(Cl)cc3)nc21 | ? | 79µM* | nt | nt
Cc1ccc(CCNC(=O)C2CCN(C(=O)c3nnn4c3COC(c3ccc(C)cc3)C4)CC2)cc1 (centres undefined) | -9% | -11% | 8.9µM* | 1%
CN(C)C1CCN(Cc2cc3cc4c(cc3nc2-c2ccc(Cl)cc2)OCO4)C1 (centres undefined) | ? | ? | 28µM* | -11%
COc1ccccc1CNC(=O)c1ccc2c(c1)CC(=O)N2Cc1ccc(F)cc1 | ? | ? | i | -14%
COc1ccccc1-c1ccc(C(=O)N2CCC(N[S+](=O)([O-])c3cccs3)CC2)cc1 | 89µM*! | ? | nt | nt
CN(C)c1ccc(C(=O)N2CCC(n3cc(-c4nc(C5CC5)no4)nn3)C2)cc1 (centres undefined) | ? | -22% | i | 0%
Cc1ccc(-c2cc(C(=O)NCCCc3ccccc3)c3cnn(C)c3n2)cc1 | -11% | -5% | nt | nt
O=C(c1ccc(Cl)cc1)N1CC2(CCCN(Cc3ccccn3)C2)Cc2ccccc21 (centres undefined) | 32µM* | ? | nt | nt
COCCOC(=O)C1=C(C)N=C2SC=C(CC(=O)NCCc3ccccc3)N2C1c1ccccc1 (centres undefined) | 50µM* | ? | i | -3%
SMILES | HEK293 tox | 3T3 cytotox | FLuc inh | NPR1 antag
O=C1COc2ccc(-c3ccsc3)nc2CN1Cc1ccc(C(F)(F)F)cc1 | ? | ? | i | -21%[70.6 µM]
CC[C@H]1CN(S(=O)(=O)c2ccc(OC)cc2)CC[C@H]1CC(=O)NCCSC | ? | -28%[174 µM] | i | 4%[70.6 µM]
Cc1nn(-c2ccccc2)c2c1C(C)N(C1CN(C(=O)NC(C)C)C1)C2=O (centres undefined) | -3% | ? | nt | nt
COCC(=O)NC1CCN(C(=O)c2ccc(-c3ccccc3OC)cc2)CC1 | -29% | ? | nt | nt
CNC(=O)C(C)(C)N1CCC[C@H]1C(=O)N1CCCCCC1 | i | 3%[174 µM] | i | 2%[70.6 µM]
COc1ccc(C(=O)NC2CCCN(c3ccnc4ccnn34)C2)cc1 (centres undefined) | 32µM* | ? | nt | nt
O=C(NCCCc1ccccc1)c1cc(-c2ccccc2)c2nncn2n1 | 45µM* | ? | nt | nt
CCNC(=O)C1CCc2ncc(-c3ccsc3)n2C1 (centres undefined) | 2% | -4% | i | 0%
CC(C)c1nc2ccccc2n1CCNC(=O)Cn1nc2c(cc1=O)CCCCC2 | 4% | i | i | 5%
Cc1ccc(C2Cn3nnc(C(=O)N4CCC(C(=O)NC(C)C)CC4)c3CO2)cc1 (centres undefined) | -2% | i | 20µM* | -10%
O=C(c1cc2n(n1)CC(c1ccc3c(c1)OCO3)OC2)N1CCN(c2ccccc2)CC1 (centres undefined) | ? | ? | i | ?
O=C(c1ccc(-c2ccc(N3CCCCCC3)nc2)cc1)N1CCCC1 | 28µM* | 32µM* | ? | ?
Cc1ccccc1Cc1c(C)nc2c(C(=O)NCCc3noc(-c4ccncc4)n3)cnn2c1C | 45µM* | ? | i | 4%
CCNC(=O)c1coc(COc2ccc3c(c2)C(c2cccc(F)c2)N(C(=O)C(C)C)CC3)n1 (centres undefined) | 40µM* | ? | i | -10%
O=C(C1CCCN1C(=O)c1cccc(-c2cccnc2)c1)N1CCN(c2ncccn2)CC1 (centres undefined) | -14% | -18% | nt | nt
O=C(c1ccccc1F)N1CCn2c(nnc2C2CCNCC2)C1 | 4% | 28µM* | nt | nt
CCNC(=O)c1cccc2c1CCN2C(=O)Nc1ccc(C)cc1 | ? | ? | 0.28µM* | 2.2µM*
CC1=C[C@@H](CNC(=O)Nc2ccccc2)[C@H](C(C)C)C[C@H]1Cc1nnc(-c2ccncc2)o1 | 22µM* | ? | i | ?
COc1cccc(C(=O)N2CCCC3(CN[S+](=O)([O-])c4cnccc4N3)C2)c1 (centres undefined) | 4% | -14% | nt | nt
Cc1nsc(NC(=O)N2CCCN(c3ccccc3)CC2)n1 | ? | ? | i | -7%
Cn1cccc1CN1CCC2(CC1)CC(=O)c1ccccc1O2 | ? | ? | ? | -28%[70.6 µM]
Cc1cnc(CC2CCCN(Cc3ccc(C#N)cc3)C2)n1C(C)C (centres undefined) | ? | -24% | i | 1%
O=[S+]([O-])(NC1CCCN(c2ccc3nnc(C4CC4)n3n2)C1)c1cccc(C(F)(F)F)c1 (centres undefined) | ? | 5.6µM* | nt | nt
O=C([C@H]1C[C@H](Oc2ccccc2)CN1C(=O)c1ccc(F)cc1)N1CCOCC1 | -22% | -10% | i | -12%
CCOC(=O)[C@@H]1[C@@H](OC)C(=O)N(C(C)C)C12CCN([S+](=O)([O-])c1ccc(NC(C)=O)cc1)CC2 | -10% | ? | nt | nt

Screening results (PubChem BioAssay)
